Hits are enriched below; roughly 9.3% of the tested compounds scored in any of these assays.
Rab9 prom act – qHTS Assay for Rab9 Promoter Activators; Potency, µM (top dose mostly 9.22 µM), without a hit: top-dose activation, negative = inhibition, usual class: activators; Huh7 Rab9 promoter-luciferase reporter, luminescence, 24 h; 320,000 compounds, 2.8% hits; also: % of control where 0% means no effect; nearly all actives have a fitted effect of over 60% in size
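Stable Rab9-luc Huh7, 1500 cells/well, 2 h settle; cmpd in DMSO, 24 h, 37 °C/5% CO2; luciferase reagent 10 min RT; luminescence.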
ELG1 genotoxic – qHTS screen for small molecules that induce genotoxicity in human embryonic kidney (HEK293T) cells expressing luciferase-tagged ELG1; AID 504466, 2011; 330,000 compounds, 1.3% hits; Potency, µM (top dose mostly 46 µM), for inactives: at the highest dose activity change, positive = activation, actives largely listed as activators; HEK293T ELG1-luciferase reporter, luminescence, 16 h; also: % of control where 0% means no effect; nearly all actives have a fitted effect of over 60% in size
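Reporter readout depends on ELG1 protein level, which increases with genetic stress. After 16 hr compound exposure at 37 °C, luciferase activity was quantified using ONE-Glo.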
FLuc modulator – qHTS profiling assay for firefly luciferase inhibitor/activator using purifed enzyme and Km concentrations of substrates (counterscreen for miR-21 project); 360,000 compounds, 6.9% hits; AID 588342, 2011; Luciferin 4-monooxygenase (Photinus pyralis), P08659; Potency, µM (doses to about 57.5 µM), without a hit: at the highest dose activity change, negative = inhibition, hits mostly inhibitors; purified FLuc, Km substrates, luminescence inhibition;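 also: plate controls were vehicle for no effect and reference inhibitor for full effect; nearly all actives have a fitted effect of over 55% in size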
Target sequence (P08659 whole entry, looked up): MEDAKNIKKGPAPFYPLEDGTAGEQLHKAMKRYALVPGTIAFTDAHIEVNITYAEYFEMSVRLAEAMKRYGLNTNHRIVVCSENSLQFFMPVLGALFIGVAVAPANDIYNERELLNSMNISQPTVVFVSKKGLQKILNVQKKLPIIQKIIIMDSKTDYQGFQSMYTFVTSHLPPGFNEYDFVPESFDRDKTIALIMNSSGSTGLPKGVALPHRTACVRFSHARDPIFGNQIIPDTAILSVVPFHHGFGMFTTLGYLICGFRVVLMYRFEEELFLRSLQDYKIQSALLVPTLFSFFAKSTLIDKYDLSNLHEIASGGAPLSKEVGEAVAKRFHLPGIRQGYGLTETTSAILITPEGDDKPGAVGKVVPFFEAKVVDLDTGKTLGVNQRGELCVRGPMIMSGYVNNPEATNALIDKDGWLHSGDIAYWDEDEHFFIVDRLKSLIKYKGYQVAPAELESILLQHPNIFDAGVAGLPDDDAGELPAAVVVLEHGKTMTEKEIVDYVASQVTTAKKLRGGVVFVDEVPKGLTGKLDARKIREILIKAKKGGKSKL
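Biochemical qHTS of compounds, final roughly 60 µM downward over six points, against 10 nM purified firefly luciferase using Km concentrations of substrates (10 uM D-luciferin, 10 uM ATP) in Tris acetate pH 7.5 buffer; luminescence output.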
NPC1 promoter act – qHTS Assay for NPC1 Promoter Activators; Huh7 NPC1 promoter luciferase reporter, 24 h; Potency, µM (top dose mostly 9.22 µM), for inactives: at the top dose activation, usual class: activators; 320,000 compounds, 2.4% hits; also: % of control where 0% means no effect; nearly all actives have a fitted effect of over 60% in size
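Luminescence read-out of NPC1 promoter-driven luciferase in stably transfected Huh7 cells; compounds delivered in DMSO and left 24 h at 37C, 5% CO2, qHTS titration format.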
SMN2 splice up – qHTS Assay for Enhancers of SMN2 Splice Variant Expression; HEK293 SMN2-luciferase splicing reporter, luminescence, 30-36 h; Potency, µM (highest dose often 46.1 µM), without a hit: top-dose activity change, positive = activation, usual class: activators; 210,000 compounds, 2.8% hits; also: % of control where 0% means no effect; nearly all actives have a fitted effect of over 55% in size
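HEK293 cells carry an SMN2 minigene-luciferase reporter in which exon 7 inclusion puts luciferase in frame. Cells were seeded at 2000 cells/well, attached for 10-12 hours, then exposed to compounds for 30-36 hours at 37C before ONE-Glo luminescence.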
ELG1 DNA repair – qHTS screen for small molecules that inhibit ELG1-dependent DNA repair in human embryonic kidney (HEK293T) cells expressing luciferase-tagged ELG1; 330,000 compounds, 2.3% hits; Potency, µM (top dose mostly 46.1 µM), inactives show at the top dose activity change, negative = inhibition, hits mostly inhibitors; HEK293T ELG1-luciferase reporter, luminescence, 16 h; DNA damage induced by 5-fluorouridine; AID 504467, 2011; also: % is scaled to controls: 0 for no effect and ±100 for the full control effect; nearly all actives have a fitted effect of over 55% in size
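HEK293T cells expressing luciferase-tagged ELG1 (2,000/well) received 5-Fluorouridine plus compound or DMSO for 16 hr at 37 °C. Luciferase was read by ONE-Glo luminescence after 30 min at room temperature.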
Numbers without * were called inactive; ? = inconclusive; / = not tested or not shown; [ ] = remark or other dose. Calls follow the shape of the dose curve; as a rule, active = well fitted curve in the direction sought with a large enough effect; inconclusive = small, poorly fitted or top-dose-only effect, or another doubt; inactive = no such curve, though single readings can be large; an effect the other way counts as inactive or inconclusive. Potency is read from the fitted curve at half-maximal effect.

SMILES | Rab9 prom act | ELG1 genotoxic | FLuc modulator | NPC1 promoter act | SMN2 splice up | ELG1 DNA repair
CC1CCC/C(=C(\C#N)c2nc(-c3cc4ccccc4oc3=O)cs2)C1 (configuration not stated) | 1.8µM* | ? | 1.7µM* | 2.5µM* | -12% | ?
Cc1[nH]n(C(N)=S)c(=O)c1N=Nc1cc(-c2ccc(Br)cc2)[nH]n1 | ? | 8% | 1.7µM* | 22% | ? | ?
CC(=O)Nc1ccc(Oc2ccc3nc(C)[nH]c3c2)cc1 | -5% | 2% | 0% | 0% | -39% | -2%
Cc1cccc(-c2c(NC(=O)c3ccco3)oc3c(C)cccc3c2=O)c1 | -2% | -9% | -2% | 15% | / | -18%
O=S(=O)(O)c1cc2oc(-c3ccccc3)nc2c2ccccc12 | 22% | -4% | 9.5µM* | 16% | / | 0%
Cc1ccc(NC2=C/C(=N\S(=O)(=O)c3cccs3)c3ccccc3C2=O)c(C)c1 | ? | -12% | ? | ? | -98% | ?
CCOc1ccc(OCCSc2nc(C)cc(=O)[nH]2)cc1 | ? | ? | 13µM* | ? | 6% | ?
NC(=O)c1nsc(C(=O)N(c2cccc(O)c2)C(C(=O)NC2CCCC2)c2ccc(Cl)cc2)c1N (configuration not stated) | -3% | -11% | -1% | -4% | / | -17%
Cc1cccc(NC(=O)c2cc(-c3ccccn3)nc3ccccc23)c1C | -12% | -10% | 6% | 1% | -14% | ?
CCOc1ncccc1C(=O)OCc1cccc([N+](=O)[O-])c1 | 1% | 1% | -6% | -6% | 8% | 2%
CN1CCN(S(=O)(=O)c2cccc(C(=O)Oc3ccccc3Cl)c2)CC1 | 15% | 2% | 6% | -4% | / | -8%
O=C(/C=C/c1ccccc1Cl)OCC(=O)c1ccc[nH]1 | 2% | 6% | 9.5µM* | 11% | / | ?
COc1cccc(C(=O)Nc2ccc3nc4n(c(=O)c3c2)CCCC4)c1 | ? | 0% | 17µM* | 26% | / | ?
CCOc1ccc(C(=O)NCCN(C)C)cc1 | 2% | 4% | 4%[2.3 µM] | -3% | 11% | 17%
O=C(CSc1ccc(-c2nc3ccccc3[nH]2)cn1)Nc1ccc(S(=O)(=O)N2CCCC2)cc1 | -2% | -1% | 4.8µM* | -4% | 19% | 2%
N#C/C(=C\c1cccc(Cl)c1)C(=O)c1ccccc1 | 1% | 6% | ? | -2% | / | -2%
Cc1noc(NS(=O)(=O)c2ccc(NC(=O)/C=C/c3ccc(Br)cc3)cc2)c1C | 3% | 6% | ? | -7% | / | 4%
CCN(CC)S(=O)(=O)c1cccc(-c2nc3n(n2)Cc2ccccc2-3)c1 | ? | 5% | 12µM* | ? | -16% | -2%
Cn1c(=O)c2c(SCc3ccccn3)nc(C3CC3)nc2n(C)c1=O | 13% | 16µM* | -1% | 0% | 29% | 10%
CC(=O)Nc1ccc(C(=O)Nc2ccc(S(=O)(=O)N3CCOCC3)cc2)cc1 | 3% | 4% | ? | -1% | / | ?
Cc1cccc2sc(NNC(=O)c3ccc4c(c3)OCCO4)nc12 | 6% | -2% | ? | 5% | 0% | 18%

Source: PubChem
